# Measured values as given in PubChem BioAssay (Tox21).
# Unmarked numbers belong to inactive results. Inconclusive results are not listed. Entries that show only a call come without a potency. Calls of active or inactive are those of the source. Calls follow the shape of the dose curve; as a rule, active = well fitted curve in the direction sought with a large enough effect in the repeat runs; inconclusive = weak or mixed curves; inactive = no such curve, though single readings can be large; an effect the other way counts as inactive or inconclusive.
# Key:
# [1] = qHTS RealTime-Glo MT Cell Viability Assay in HepG2 cells - 8 hour (AID 1224873); details: RealTime-Glo luminescence; series mostly up to 76.8 µM; also: nearly all actives have a fitted effect of over 55% in size
# Procedure, shortened: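 Real-time viability: cells seeded at 600 per well together with NanoLuc and cell-permeant prosubstrate, compounds added after 5 h incubation. Luminescence tracked at 0, 8, 16, 24, 32 and 40 h of exposure.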
# [2] = qHTS RealTime-Glo MT Cell Viability Assay in HEK293 cells - 40 hour (AID 1224874); details: RealTime-Glo luminescence; max response: hits give low values; also: nearly all actives have a fitted effect of over 50% in size; also: potency is read from the fitted curve at half-maximal effect
# Procedure, shortened: (§1)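 Luminescence readout at each listed time point; HEK293, 600 cells/well, RealTime-Glo MT reagent added with cells; compounds pinned (23 nL in DMSO) after 5 h at 37 C; continuous culture at 37 C.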
# [3] = A CellTox Green Cytotoxicity Assay to monitor cytotoxicity in HEK293 cells - 24 hour (AID 1224875); details: CellTox Green fluorescence; series mostly up to 76.8 µM; also: nearly all actives have a fitted effect of over 45% in size; also: potency is read from the fitted curve at half-maximal effect
# Procedure, shortened: (§2)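 Read-out: fluorescence of a cell-impermeant cyanine dye staining DNA of dead cells, proportional to cytotoxicity. HEK293, 600 cells/well with reagent, compound (23 nL DMSO) added after 5 h; reads at 0, 8, 16, 24, 32, 40 h.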
# [4] = A CellTox Green Cytotoxicity Assay to monitor cytotoxicity in HepG2 cells - 16 hour (AID 1224876); details: CellTox Green fluorescence; series mostly up to 76.8 µM; also: nearly all actives have a fitted effect of over 45% in size
# Procedure, shortened: (§3)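 HepG2, 600 cells/well premixed w/ CellTox Green; 5 h settle, 37 C/5% CO2; pintool cpd add (DMSO); 37 C, 40 h; fluorescence read at 0, 8, 16, 24, 32, 40 h.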
# [5] = qHTS RealTime-Glo MT Cell Viability Assay in HepG2 cells - 32 hour (AID 1224877); details: RealTime-Glo luminescence; series mostly up to 76.8 µM; also: nearly all actives have a fitted effect of over 55% in size
# Procedure, shortened: (§4)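 Luminescence read-out: viable HepG2 cells reduce a prosubstrate to a NanoLuc substrate, giving a signal proportional to live cell number. Reads taken at 0, 8, 16, 24, 32 and 40 h of compound exposure at 37 C.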
# [6] = A CellTox Green Cytotoxicity Assay to monitor cytotoxicity in HepG2 cells - 24 hour (AID 1224878); details: CellTox Green fluorescence; series mostly up to 76.8 µM; also: nearly all actives have a fitted effect of over 45% in size
# Procedure, shortened: as §3
# [7] = A CellTox Green Cytotoxicity Assay to monitor cytotoxicity in HepG2 cells - 40 hour (AID 1224879); details: CellTox Green fluorescence; series mostly up to 76.8 µM; also: nearly all actives have a fitted effect of over 40% in size; also: potency is read from the fitted curve at half-maximal effect
# Procedure, shortened: as §3
# [8] = qHTS RealTime-Glo MT Cell Viability Assay in HEK293 cells - 0 hour (AID 1224880); details: RealTime-Glo luminescence; series mostly up to 76.8 µM; also: top concentration of the series differs between compounds; nearly all actives have a fitted effect of over 45% in size
# Procedure, shortened: as §1
# [9] = A CellTox Green Cytotoxicity Assay to monitor cytotoxicity in HEK293 cells - 32 hour (AID 1224881); details: CellTox Green fluorescence; series mostly up to 76.8 µM; also: nearly all actives have a fitted effect of over 40% in size; also: potency is read from the fitted curve at half-maximal effect
# Procedure, shortened: as §2
# [10] = A CellTox Green Cytotoxicity Assay to monitor cytotoxicity in HepG2 cells - 0 hour (AID 1224882); details: CellTox Green fluorescence; series mostly up to 76.8 µM; also: nearly all actives have a fitted effect of over 35% in size
# Procedure, shortened: as §3
# [11] = A CellTox Green Cytotoxicity Assay to monitor cytotoxicity in HepG2 cells - 32 hour (AID 1224883); details: CellTox Green fluorescence; series mostly up to 76.8 µM; also: nearly all actives have a fitted effect of over 50% in size
# Procedure, shortened: as §3
# [12] = A CellTox Green Cytotoxicity Assay to monitor cytotoxicity in HEK293 cells - 8 hour (AID 1224884); details: CellTox Green fluorescence; series mostly up to 76.8 µM; also: nearly all actives have a fitted effect of over 35% in size
# Procedure, shortened: as §2
# [13] = qHTS RealTime-Glo MT Cell Viability Assay in HepG2 cells - 16 hour (AID 1224885); details: RealTime-Glo luminescence; series mostly up to 76.8 µM; also: nearly all actives have a fitted effect of over 50% in size
# Procedure, shortened: as §4
# [14] = A CellTox Green Cytotoxicity Assay to monitor cytotoxicity in HEK293 cells - 16 hour (AID 1224888); details: CellTox Green fluorescence; series mostly up to 76.8 µM; also: nearly all actives have a fitted effect of over 35% in size
# Procedure, shortened: as §2
# [15] = qHTS RealTime-Glo MT Cell Viability Assay in HepG2 cells - 0 hour (AID 1224889); details: RealTime-Glo luminescence; series mostly up to 76.8 µM; also: nearly all actives have a fitted effect of over 50% in size
# Procedure, shortened: as §4
# [16] = A CellTox Green Cytotoxicity Assay to monitor cytotoxicity in HepG2 cells - 8 hour (AID 1224890); details: CellTox Green fluorescence; series mostly up to 76.8 µM; also: nearly all actives have a fitted effect of over 45% in size
# Procedure, shortened: as §3
# [17] = qHTS assay to identify small molecule antagonists of the estrogen receptor alpha (ER-alpha) signaling pathway using the BG1 cell line in the presence of 0.1 nM 17-beta-estradiol - cell viability counter screen (AID 1259241); details: VM7Luc4E2 (BG1) viability, CellTiter-Fluor protease, 22 h, 0.1 nM estradiol agonist added; series mostly up to 92.4 µM; also: nearly all actives have a fitted effect of over 40% in size
# Procedure, shortened: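 Measures cytotoxicity alongside the ER-alpha antagonist readout: VM7Luc4E2 cells, charcoal-stripped serum, 0.1 nM 17beta-estradiol final, 22 hr compound incubation at 37C, CellTiter-Fluor fluorescence.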
# [18] = qHTS assay to identify small molecule antagonists of the androgen receptor (AR) signaling pathway using the MDA cell line in the presence of 0.5 nM R1881 - cell viability counter screen (AID 1259242); details: MDA-kb2 viability, CellTiter-Fluor protease fluorescence, 16 h; series mostly up to 92.4 µM; also: nearly all actives have a fitted effect of over 45% in size
# Procedure, shortened: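 Live-cell protease fluorescence, CellTiter-Fluor, 30 min at 37C. Cells: MDA-kb2, 3,000/well, preincubated 5 hr. Compounds plus 0.5 nM R1881 final, 16 hr, 37C, 0% CO2.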
# [19] = qHTS RealTime-Glo MT Cell Viability Assay in HEK293 cells - 24 hour (AID 1224886); details: RealTime-Glo luminescence; series mostly up to 76.8 µM
# Procedure, shortened: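 Nonlytic real-time viability readout: viable cells convert prosubstrate to NanoLuc substrate, giving luminescence proportional to live cell number. HEK293, 600 cells/well, compound added after 5 h, continuous culture at 37 C.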
# [20] = qHTS RealTime-Glo MT Cell Viability Assay in HEK293 cells - 8 hour (AID 1224887); details: RealTime-Glo luminescence; series mostly up to 76.8 µM
# Procedure, shortened: as §1
smiles,measurement,setting,value
COC(=O)Nc1nc2ccc(C(=O)c3ccccc3)cc2[nH]1,Potency,[1],inactive
same,Potency,[2],0.477 µM (active)
same,Potency,[3],inactive
same,Potency,[4],inactive
same,Potency,[5],inactive
same,Potency,[6],inactive
same,Potency,[7],0.268 µM (active)
same,Potency,[8],inactive
same,Potency,[9],inactive
same,Potency,[10],inactive
same,Potency,[11],inactive
same,Potency,[12],inactive
same,Potency,[13],inactive
same,Potency,[14],inactive
same,Potency,[15],inactive
same,Potency,[16],inactive
same,Potency,[17],inactive
same,Potency,[18],inactive
Cc1c(C)c([N+](=O)[O-])c(C(C)(C)C)c([N+](=O)[O-])c1C,Potency,[1],inactive
same,max response,[2],-0.27%
same,Potency,[3],inactive
same,Potency,[4],inactive
same,Potency,[5],inactive
same,Potency,[6],inactive
same,Potency,[7],inactive
same,Potency,[8],inactive
same,Potency,[9],inactive
same,Potency,[10],inactive
same,Potency,[11],inactive
same,Potency,[12],inactive
same,Potency,[19],inactive
same,Potency,[20],inactive
same,Potency,[14],inactive
same,Potency,[15],inactive
same,Potency,[16],inactive
same,Potency,[17],inactive
same,Potency,[18],inactive
CC(CO)Oc1ccccc1 (configuration not stated),Potency,[1],inactive
same,max response,[2],-11%
same,Potency,[3],inactive
same,Potency,[4],inactive
same,Potency,[5],inactive
same,Potency,[6],inactive
same,Potency,[7],inactive
same,Potency,[8],inactive
same,Potency,[9],inactive
same,Potency,[10],inactive
same,Potency,[11],inactive
same,Potency,[12],inactive
same,Potency,[13],inactive
same,Potency,[19],inactive
same,Potency,[20],inactive
same,Potency,[14],inactive
same,Potency,[15],inactive
same,Potency,[16],inactive
same,Potency,[17],inactive
same,Potency,[18],inactive
CC(C)OC(=O)C(O)(CC(=O)O)CC(=O)O,Potency,[1],inactive
same,max response,[2],1.68%
same,Potency,[3],inactive
same,Potency,[4],inactive
same,Potency,[5],inactive
same,Potency,[6],inactive
same,Potency,[7],inactive
same,Potency,[8],inactive
same,Potency,[9],inactive
same,Potency,[10],inactive
same,Potency,[11],inactive
same,Potency,[12],inactive
same,Potency,[13],inactive
same,Potency,[19],inactive
same,Potency,[20],inactive
same,Potency,[14],inactive
same,Potency,[15],inactive
same,Potency,[16],inactive
same,Potency,[17],inactive
same,Potency,[18],inactive
Cc1c(C)c2c(c(C)c1OC(=O)c1cccnc1)CC[C@@](C)(CCC[C@H](C)CCC[C@H](C)CCCC(C)C)O2,Potency,[1],inactive
same,max response,[2],-1.07%
same,Potency,[3],inactive
same,Potency,[4],inactive
same,Potency,[5],inactive
same,Potency,[6],inactive
same,Potency,[7],inactive
same,Potency,[8],inactive
same,Potency,[9],inactive
same,Potency,[10],inactive
same,Potency,[11],inactive
same,Potency,[12],inactive
same,Potency,[19],inactive
same,Potency,[20],inactive
same,Potency,[14],inactive
same,Potency,[16],inactive
same,Potency,[17],inactive
same,Potency,[18],inactive
CCCC1CCC(=O)CC1,Potency,[1],inactive
same,max response,[2],11.1%
same,Potency,[3],inactive
same,Potency,[4],inactive
same,Potency,[5],inactive
same,Potency,[6],inactive
same,Potency,[7],inactive
same,Potency,[8],inactive
same,Potency,[9],inactive
same,Potency,[10],inactive
same,Potency,[11],inactive
same,Potency,[12],inactive
same,Potency,[13],inactive
same,Potency,[19],inactive
same,Potency,[20],inactive
same,Potency,[14],inactive
same,Potency,[17],inactive
CCC(=O)OC(=O)CC,Potency,[1],inactive
same,max response,[2],0.495%
same,Potency,[3],inactive
same,Potency,[4],inactive
same,Potency,[5],inactive
same,Potency,[6],inactive
same,Potency,[7],inactive
same,Potency,[8],inactive
same,Potency,[9],inactive
same,Potency,[10],inactive
same,Potency,[11],inactive
same,Potency,[12],inactive
same,Potency,[13],inactive
same,Potency,[19],inactive
same,Potency,[20],inactive
same,Potency,[14],inactive
same,Potency,[15],inactive
same,Potency,[17],inactive
same,Potency,[18],inactive
COC(=O)c1ccccc1C,Potency,[1],inactive
same,max response,[2],-4.12%
same,Potency,[3],inactive
same,Potency,[4],inactive
same,Potency,[5],inactive
same,Potency,[6],inactive
same,Potency,[7],inactive
same,Potency,[8],inactive
same,Potency,[9],inactive
same,Potency,[10],inactive
same,Potency,[11],inactive
same,Potency,[12],inactive
same,Potency,[13],inactive
same,Potency,[19],inactive
same,Potency,[20],inactive
same,Potency,[14],inactive
same,Potency,[15],inactive
same,Potency,[16],inactive
same,Potency,[17],inactive
Clc1ccnc(Cl)n1,Potency,[1],inactive
same,max response,[2],11.8%
same,Potency,[3],inactive
same,Potency,[4],inactive
same,Potency,[5],inactive
same,Potency,[6],inactive
same,Potency,[7],inactive
same,Potency,[8],inactive
same,Potency,[9],inactive
same,Potency,[10],inactive
same,Potency,[11],inactive
same,Potency,[12],inactive
same,Potency,[13],inactive
same,Potency,[19],inactive
same,Potency,[20],inactive
same,Potency,[14],inactive
same,Potency,[16],inactive
same,Potency,[17],inactive
same,Potency,[18],inactive
C=C(C)c1cccc(C(=C)C)c1,Potency,[1],inactive
same,max response,[2],-0.359%
same,Potency,[3],inactive
same,Potency,[4],inactive
same,Potency,[5],inactive
same,Potency,[6],inactive
same,Potency,[7],inactive
same,Potency,[8],inactive
same,Potency,[9],inactive
same,Potency,[10],inactive
same,Potency,[11],inactive
same,Potency,[12],inactive
same,Potency,[13],inactive
same,Potency,[19],inactive
same,Potency,[20],inactive
same,Potency,[14],inactive
same,Potency,[15],inactive
same,Potency,[16],inactive
same,Potency,[17],inactive
Cc1c(F)c(N2CCNC(C)C2)cc2c1c(=O)c(C(=O)O)cn2C1CC1 (configuration not stated),Potency,[1],inactive
same,max response,[2],11.8%
same,Potency,[3],inactive
same,Potency,[4],inactive
same,Potency,[5],inactive
same,Potency,[6],inactive
same,Potency,[7],inactive
same,Potency,[8],inactive
same,Potency,[9],inactive
same,Potency,[10],inactive
same,Potency,[11],inactive
same,Potency,[12],inactive
same,Potency,[13],inactive
same,Potency,[19],inactive
same,Potency,[20],inactive
same,Potency,[14],inactive
same,Potency,[15],inactive
same,Potency,[16],inactive
same,Potency,[17],inactive
same,Potency,[18],inactive
C=CCCC(=O)/C=C/C1C(C)=CCCC1(C)C (configuration not stated),Potency,[1],inactive
same,max response,[2],-12.7%
same,Potency,[3],34.7 µM (active)
same,Potency,[4],inactive
same,Potency,[5],inactive
same,Potency,[6],inactive
same,Potency,[7],inactive
same,Potency,[8],inactive
same,Potency,[9],24.5 µM (active)
same,Potency,[10],inactive
same,Potency,[11],inactive
same,Potency,[12],inactive
same,Potency,[13],inactive
same,Potency,[19],inactive
same,Potency,[20],inactive
same,Potency,[15],inactive
same,Potency,[16],inactive
same,Potency,[17],inactive
same,Potency,[18],inactive
CCc1ccc(Br)cc1,Potency,[1],inactive
same,max response,[2],5.1%
same,Potency,[3],inactive
same,Potency,[4],inactive
same,Potency,[5],inactive
same,Potency,[6],inactive
same,Potency,[7],inactive
same,Potency,[8],inactive
same,Potency,[9],inactive
same,Potency,[10],inactive
same,Potency,[11],inactive
same,Potency,[12],inactive
same,Potency,[13],inactive
same,Potency,[19],inactive
same,Potency,[20],inactive
same,Potency,[14],inactive
same,Potency,[15],inactive
same,Potency,[16],inactive
same,Potency,[17],inactive
same,Potency,[18],inactive
